Experimental data published in PubChem BioAssay (Tox21).
The source made the active and inactive calls. Calls follow the shape of the dose curve; as a rule, active = well fitted activation curve with a large enough effect in the repeat runs; inconclusive = weak or mixed curves; inactive = flat fitted curve, though single readings scatter.

assay: A CellTox Green Cytotoxicity Assay to monitor cytotoxicity in HepG2 cells - 0 hour (AID 1224882); conditions: CellTox Green fluorescence; series mostly up to 76.8 µM; cytotoxicity: at the top concentration; also: nearly all actives have a fitted effect of over 35% in size
Source text: National Center for Advancing Translational Sciences [NCATS]
NIH Chemical Genomics Center [NCGC]
U.S. Environmental Protection Agency [EPA]
National Institutes of Environmental Health Sciences [NIEHS]
National Toxicology Program [NTP]
Cell-based models are critical for drug discovery. Determining the natural cytotoxic effects resulting from test compounds is an essential research activity. A CellTox Green Cytotoxicity Assay to monitor cytotoxicity in real time of continues cell culture during 40 hours of the compound treatment was used to screen Tox21 10K library compounds in HepG2 cells. CellTox Green Cytotoxicity Assay is a nonlytic, homogeneous, biofluorescent method to measure cytotoxicity in cell culture after experimental manipulation. The assay system uses a proprietary asymmetric cyanine dye that is excluded from viable cells but preferentially stains the dead cell's DNA. […] Viable cells produce no appreciable increases in fluorescence. Therefore, the fluorescence signal produced by the binding interaction with dead cell DNA is proportional to cytotoxicity.
The mixture of HepG2 cell suspension and reagents were dispensed at 600cells/6 ul/well in 1536-well tissue culture treated black solid bottom plates using a Multidrop dispenser. After the assay plates were incubated at a 37 C/5% CO2 incubator for 5 hours, 23 nL of compounds dissolved in DMSO, positive and negative controls was transferred to the assay plate by a pintool work station. The plates were incubated at 37 C for 40 hours. The fluorescence intensity were measured at 0h, 8h, 16h, 24h, 32h and 40h time points using ViewLux plate reader during compound treatment.
% is scaled to controls: 0 for no effect and ±100 for the full control effect; potency is read from the fitted curve at half-maximal effect.

| Structure (SMILES) | cytotoxicity | Potency |
| --- | --- | --- |
| CC(C)(C)CC(C)(C)c1ccc(Nc2ccc(C(C)(C)CC(C)(C)C)cc2)cc1 | 0.162% [at 6.97 µM] (inactive) |  |
| Cc1cc(C(C)(C)C)cc(C)c1CC1=NCCN1 | 1.23% [at 35.3 µM] (inactive) |  |
| O=C1CCCCCCCCCCCCCCCO1 |  | 38.9 µM (active) |
| CC(=O)Oc1cc2c(s1)CCN(C(C(=O)C1CC1)c1ccccc1F)C2 (stereo not given) | -13% [at 35.3 µM] (inactive) |  |
| CN(C)CCN1CCN(c2cccc(Cl)c2)C1=O | -2.01% [at 35.3 µM] (inactive) |  |
| O=C(O)Cc1ccc2c(c1)C(=O)c1ccccc1CO2 | -12.4% [at 35.3 µM] (inactive) |  |
| CCCC[P+](C)(CCCC)CCCC | -6.84% (inactive) |  |
| COc1cccc(OC)c1C(=O)O | 0.856% (inactive) |  |
| COc1c(C)c2c(c(O)c1C/C=C(\C)CCC(=O)OCCN1CCOCC1)C(=O)OC2 | 1.83% [at 35.3 µM] (inactive) |  |
| Clc1sc(Cl)c(Cl)c1Cl | 2.84% (inactive) |  |
| Oc1cc(Cl)cc(Cl)c1Cl | 0.976% (inactive) |  |
| CCCNCCC | 0.59% (inactive) |  |
| O=C1C(c2[nH]c3ccc(S(=O)(=O)O)cc3c2O)=Nc2ccc(S(=O)(=O)O)cc21 | -1.01% (inactive) |  |
| Cc1cc(C(C#N)c2ccc(Cl)cc2)c(Cl)cc1NC(=O)c1cc(I)cc(I)c1O (stereo not given) | -3.05% [at 35.3 µM] (inactive) |  |
| Cc1ccc(N/N=c2\c(=O)cc/c(=N\Nc3ccc(S(=O)(=O)O)cc3)c2=O)c(C)c1 | -22% (inactive) |  |
| CN1CCC[C@@H]1CCO[C@](C)(c1ccccc1)c1ccc(Cl)cc1 | 2.5% [at 35.3 µM] (inactive) |  |
| CCc1ccc(Br)cc1 | -2.22% (inactive) |  |
| CCC(=O)C(=O)CC | -3.21% (inactive) |  |
| CC(C)NC[C@@H](O)COc1ccc(CC(N)=O)cc1 | 4.06% [at 35.3 µM] (inactive) |  |
| Cc1cc(C)c(/C=C2\C(=O)Nc3ccccc32)[nH]1 |  | 10.7 µM (active) |

| Structure (SMILES) | cytotoxicity | Potency |
| --- | --- | --- |
| CN(C)Cc1cc(C(C)(C)C)c(O)c(C(C)(C)C)c1 | -4.24% (inactive) |  |
| Nc1cc(Cl)c(O)c(Cl)c1 | -6.71% (inactive) |  |
| Cc1ccc(O)c(N)c1 | -4.95% (inactive) |  |
| CCCCCCCCCCCCCC[N+](C)(C)Cc1ccccc1 |  | inactive |
| CCOC(=O)NNc1ccc(N(CC)CC(C)O)nn1 (stereo not given) | 2.64% [at 35.3 µM] (inactive) |  |
| COc1ccc2cc1Oc1ccc(cc1)C[C@H]1c3c(cc4c(c3Oc3cc5c(cc3OC)CCN(C)[C@@H]5C2)OCO4)CCN1C | 3.21% [at 35.3 µM] (inactive) |  |
| CC(C)(C)NSc1nc2ccccc2s1 | -3.08% (inactive) |  |
| CC(C)(C)c1ccc(C(O)CCCN2CCC(C(O)(c3ccccc3)c3ccccc3)CC2)cc1 (stereo not given) | -8.94% [at 35.3 µM] (inactive) |  |
| O=C(O)c1cc(N=Nc2ccc([N+](=O)[O-])cc2)ccc1O | -0.78% (inactive) |  |
| CN1CCCCC1CCN1c2ccccc2Sc2ccc(S(C)=O)cc21 (stereo not given) | 14.2% [at 35.3 µM] (inactive) |  |
| Cc1ccc(O)c(O)c1 | 10.9% (inactive) |  |
| COc1cc(S(=O)(=O)O)c(C)cc1N=Nc1c(O)ccc2cc(S(=O)(=O)O)ccc12 | -38.6% (inactive) |  |
| O=C(O)Cc1ccccc1Nc1c(Cl)cccc1Cl |  | inactive |
| Cc1cc(=O)oc2cc(O)cc(O)c12 | 2.27% (inactive) |  |
| O=S(=O)(O)c1ccc(Nc2nc(Nc3ccc(/C=C/c4ccc(Nc5nc(Nc6ccc(S(=O)(=O)O)cc6)nc(N(CCO)CCO)n5)cc4S(=O)(=O)O)c(S(=O)(=O)O)c3)nc(N(CCO)CCO)n2)cc1 | 0.393% [at 35.3 µM] (inactive) |  |
| CC1(C)[C@@H](O)CC[C@]2(C)[C@H]3C(=O)C=C4[C@@H]5C[C@@](C)(C(=O)O)CC[C@]5(C)CC[C@@]4(C)[C@]3(C)CC[C@@H]12 | 0.157% (inactive) |  |
| O=C(O)c1cc(O)c2ccccc2c1O | 0.754% (inactive) |  |
| CCC(C)[O-].CCC(C)[O-].CCOC(=O)/C=C(/C)[O-].[Al+3] | 7.47% (inactive) |  |
| CC(=O)c1ccc(C(C)=O)cc1 | 0.314% (inactive) |  |
| OC/C=C/CO | 2.79% (inactive) |  |
